Test results as given in PubChem BioAssay (EPA / NIEHS).
Calls of active or inactive are those of the source. The calls were made as follows: active = hit-call score of the fitted dose curve at least 0.9, where 1 is the maximum; inactive = score below 0.9.

The molecules below were run against Transcription factor E2F1 (Homo sapiens) (UniProt Q01094) (assay: ATG_E2F_CIS: Attagene CIS-FACTORIAL HepG2 Assay for human E2F Transcription Factor 1 (AID 2282935)). Conditions: HepG2 Attagene cis-reporter, E2F reporter RNA transcripts; actives raise or lower the signal.
Chain of Transcription factor E2F1 (Homo sapiens) (Q01094 whole entry, looked up): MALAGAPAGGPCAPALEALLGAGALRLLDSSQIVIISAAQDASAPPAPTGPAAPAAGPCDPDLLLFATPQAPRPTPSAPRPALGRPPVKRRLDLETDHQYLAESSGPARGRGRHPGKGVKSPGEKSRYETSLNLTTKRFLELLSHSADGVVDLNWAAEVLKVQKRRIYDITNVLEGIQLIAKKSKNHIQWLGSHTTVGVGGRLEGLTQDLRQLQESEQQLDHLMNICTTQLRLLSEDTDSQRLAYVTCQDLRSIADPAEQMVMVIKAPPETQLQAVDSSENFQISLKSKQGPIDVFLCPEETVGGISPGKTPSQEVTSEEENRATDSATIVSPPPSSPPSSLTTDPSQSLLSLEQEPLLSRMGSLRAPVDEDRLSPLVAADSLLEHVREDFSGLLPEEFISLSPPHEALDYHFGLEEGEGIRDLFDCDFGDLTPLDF
Protocol: ATG_CIS is a cell-based, multiplexed-readout assay that uses HepG2, a human liver cell line, with measurements taken at 24 hours after chemical dosing in a 24-well plate.ATG_E2F_CIS is one of 52 assay component(s) measured or calculated from the ATG_CIS assay. It is designed to make measurements of mRNA induction, a form of inducible reporter, as detected with fluorescence intensity signals by Reverse transcription polymerase chain reaction (RT-PCR) and Capillary electrophoresis technology.Data from the assay component ATG_E2F_CIS was analyzed into 1 assay endpoint. This assay endpoint, ATG_E2F_CIS, was analyzed with bidirectional fitting relative to DMSO as the negative control and baseline of activity. Using a type of inducible reporter, measures of mRNA for gain or loss-of-signal activity can be used to understand the reporter gene at the transcription factor-level as they relate to the gene E2F1. Furthermore, this assay endpoint can be referred to as a primary readout, because this assay has produced multiple assay endpoints where this one serves a reporter gene function. To generalize the intended target to other relatable targets, this assay endpoint is annotated to the dna binding intended target family, where the subfamily is E2F transcription factor.
Human liver HepG2 cells are transiently transfected with multiple reporter transcription units (MRTUs) in 6-well plates using FuGene 6 reagent (Roche; 3 ml FuGene/1 mg DNA). The MRTU constructs are regulated by a cis-regulating element (promoter). […] A major difference between the CIS and TRANS system is that in CIS activities of endogenous TFs are measured, whereas the TRANS assay evaluates changes in activities of exogenous, chimeric NR-Gal4 proteins. […] At the end of 24 hour incubation, total RNA was isolated using TriZol reagent (Invitrogen). The isolated RNA is then reverse-transcribed using oligo(dT) primer and Mo-MLV reverse transcriptase (Invitrogen) with DNAse I (Ambion) treatment for 30 min. The one-tenth of the produced cDNA was amplified by PCR using Taq DNA polymerase (Invitrogen) and two reporter sequence-specific primers. The PCR products were fluorescently labeled by primer extension with 6-arboxyfluorescein (6-FAM) 5'-labeled reporter sequence-specific primer (2 min at 95 C, 20 s at 68 C and 10 min at 72 C) and these products were digested with 5U of HpaI (New England Biolabs) for 2h at 37 C. The fragments were purified using Qiaquick PCR columns (Qiagen), analyzed on an ABI 3130xL genetic analyzer (Applied Biosystems) with peak positions identified by using a set of X-rhodamine (ROX)-labeled MapMarker1000 molecular weight standards (BioVentures). The raw capillary electrophoresis data was processed using Attagraph software (Attagene).

outcome, inactive:
O=C(O)c1nc(Cl)c(Cl)c(Cl)c1Cl, CCO[Si](CCCN)(OCC)OCC, CC(=O)OC(C)(C)Cc1ccccc1, CC(C)CC(=O)CC(C)C, Oc1ccc(Cl)cc1C1CCCC1, CC1=C(CC=O)C(C)(C)CCC1, CCc1cc(C(N)=S)ccn1, CC/C=C\CC1=C(C)CCC1=O, CCOc1ccc2c(c1)C(C)CC(C)(C)N2 (stereo not given), CCCCCCCCCCCCCCCCCC[N+](C)(C)C, COc1ccc2ccccc2c1, CC1(C)S[C@@H]2[C@H](NC(=O)[C@H](N)c3ccccc3)C(=O)N2[C@H]1C(=O)O, CCCCCCOC(=O)CCCCCCCC(=O)OCCCCCC, OCCN(CCO)c1cccc(Cl)c1, CC[N+](CC)(CC(=O)Nc1c(C)cccc1C)Cc1ccccc1 (tested in a mixture with another compound), c1cc[c]([Bi]([c]2ccccc2)[c]2ccccc2)cc1, CC/C=C\CC/C=C/C(OCC)OCC, CC(C)(C)NC(=O)[C@@H]1CN(Cc2cccnc2)CCN1C[C@@H](O)C[C@@H](Cc1ccccc1)C(=O)N[C@H]1c2ccccc2C[C@H]1O, COC(=O)[C@]1(C)CCC[C@@]2(C)[C@H]1CC=C1C=C(C(C)C)CC[C@@H]12, CCCCOC(=O)COc1ccc(Cl)cc1Cl, Sc1nc2ccccc2s1, Clc1ccccn1, CCCCCCC1CCC(=O)O1 (stereo not given), CCCCn1cc[n+](C)c1, CC=CC(=O)O, Cc1ccnc(N)c1, CO[Si](CCCNCCN)(OC)OC, C=C1CC[C@H]2C[C@@H]1C2(C)C, O=C(O)/C=C\C(=O)O, CC(C)CC(=O)O, COC(=O)c1ccccc1, CCC(C)C1N=C(C)C(C)S1 (stereo not given), N#CCN(CC#N)CCN(CC#N)CC#N, COc1cccc(OC)c1C(=O)O, COC(=O)/C=C\C(=O)OC, OCCOCCOCCOCCOCCO, CC1=NN(c2cc(Cl)c(S(=O)(=O)O)cc2Cl)C(=O)C1N=Nc1ccc(S(=O)(=O)O)cc1 (stereo not given), CCCC(=O)OC, CC(O)(P(=O)(O)O)P(=O)(O)O, Cc1cccnc1
